15 compounds from PubChem BioAssay can be followed below.

For part of these data: Results with a measured potency or affinity are listed apart. Activity calls are given as the source filed them. Unless noted, the rule behind the calls is not given here.

Experiment [1] has as its target Cell division control protein 42 homolog (Homo sapiens) (UniProt P60953). Kind of experiment: inhibition of fluorescent GTP binding to constitutively active Cdc42 – biochemical, multiplex bead flow cytometry, Bodipy-FL-GTP, dose response (AID 1333;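 active = fitted half-maximal concentration within the tested dose range, moderate curve steepness, a statistically real signal drop, and little compound fluorescence or tag-binding interference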). (In general: Flow cytometry measures light scatter and fluorescence of single cells or particles in a stream.)
Experiment [2] shares this target. The experiment can be described thus: inhibition of fluorescent GTP binding to wildtype Cdc42 – biochemical, multiplex bead flow cytometry, Bodipy-FL-GTP, dose response (AID 1334;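 active = fitted half-maximal concentration within the tested range, moderate curve steepness, significant signal drop, and little compound fluorescence or bead-linkage interference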). Particulars: bead-based flow cytometry, Bodipy-FL-GTP binding to GST-Cdc42; at 100 µM (top of the series) unless noted.
Experiment [3] concerns the target GTPase HRas (Homo sapiens) (UniProt P01112). Kind of experiment: Ras wt fluorescent GTP loading blockade – biochemical, wildtype, multiplex bead flow cytometry, dose response (AID 1335;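 active = fitted half-maximal concentration within 10 nM to 100 µM, steepness 0.5 to 2, significant signal drop, low assay interference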). Particulars: bead-based flow cytometry, Bodipy-GTP binding to GST-Ras; at 100 µM (top of the series) unless noted.
The test system of experiment [4] is Ras-related protein Rab-7a (dog), GTP binding. The experiment can be described thus: blockers of fluorescent GTP binding to Rab7 – biochemical, wildtype, multiplex bead flow cytometry, dose response (AID 1336).
In experiment [5] the target is Ras-related C3 botulinum toxin substrate 1 (Homo sapiens) (UniProt P63000). Kind of experiment: inhibition of wildtype Rac1 nucleotide loading – biochemical, multiplex bead flow cytometry, dose response (AID 1340;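 active = dose curve with midpoint inside tested range, moderate steepness, plateau gap beyond fit error, low compound glow and bead-link interference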). Particulars: GST-Rac1 beads, Bodipy-FL-GTP binding; at 100 µM (top of the series) unless noted.
The target in experiment [6] is GTPase HRas (Homo sapiens) (UniProt P01112). The experiment can be described thus: blockade of GTP loading onto mutant Ras – biochemical, activated mutant, multiplex bead flow cytometry, dose response (AID 1341;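 active = dose-response curve with midpoint inside the tested range, moderate steepness, significant amplitude and little compound fluorescence or bead-attachment interference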;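 note: GST-tagged constitutively activated Ras mutant immobilized on beads and multiplexed with other GTPases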).
GTPase HRas (Homo sapiens), sequence (P01112 whole entry, looked up): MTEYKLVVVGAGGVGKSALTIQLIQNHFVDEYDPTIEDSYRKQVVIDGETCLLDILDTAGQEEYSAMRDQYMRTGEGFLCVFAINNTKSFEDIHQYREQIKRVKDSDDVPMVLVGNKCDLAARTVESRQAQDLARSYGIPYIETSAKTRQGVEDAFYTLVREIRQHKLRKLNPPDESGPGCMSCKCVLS

Cell division control protein 42 homolog (Homo sapiens), sequence (P60953 whole entry, looked up): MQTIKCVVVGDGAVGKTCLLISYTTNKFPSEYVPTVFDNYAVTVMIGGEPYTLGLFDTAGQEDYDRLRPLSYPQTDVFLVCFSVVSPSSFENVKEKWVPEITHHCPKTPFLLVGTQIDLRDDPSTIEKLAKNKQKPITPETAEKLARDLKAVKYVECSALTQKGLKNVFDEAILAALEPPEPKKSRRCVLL

In the case of `COc1ccc(C=O)cc1CSc1ncccc1C(=O)O`, the result in experiment [1], in experiment [4] and in experiment [6] was inactive. Also, in experiment [2], the fluorescence, percent of control (lower = inhibition) is 61.6%. The compound further returned a GTP binding, percent of control in experiment [3] of 88.9%. Moreover, the GTP binding signal, raw median fluorescence (lower = inhibition) (MCF (arbitrary fluorescence units)) in experiment [5] stood at 33.8.
In the case of `C(=N\Nc1nn2cnnc2c2ccccc12)/c1ccco1`, the call in experiment [1], in experiment [4] and in experiment [6] was inactive. The compound also yielded a fluorescence, percent of control (lower = inhibition) in experiment [2] of 31.6%. The GTP binding, percent of control in experiment [3] was found to be 64.2%. This compound yielded a GTP binding signal, raw median fluorescence (lower = inhibition) (MCF (arbitrary fluorescence units)) in experiment [5] of 142.
Turning to `CCOc1c2ccc(C(=O)N[C@H](C)C3CCCCC3)cc2nn1CCOC`, the result in experiment [1], in experiment [4] and in experiment [6] was inactive. This compound came in with a fluorescence, percent of control (lower = inhibition) in experiment [2] of 94.9%. The GTP binding, percent of control in experiment [3] was 152%. Moreover, the GTP binding signal, raw median fluorescence (lower = inhibition) (MCF (arbitrary fluorescence units)) in experiment [5] is 197.
As for `Cc1nnc2ccc(-c3cccc(NC(=O)c4ccco4)c3)nn12`, the compound was classed as inactive in experiment [1], in experiment [4] and in experiment [6]. Moreover, the fluorescence, percent of control (lower = inhibition) in experiment [2] was determined as 28.7%. The compound also returned a GTP binding, percent of control in experiment [3] of 59.2%. Moreover, the GTP binding signal, raw median fluorescence (lower = inhibition) (MCF (arbitrary fluorescence units)) in experiment [5] is 131.
As to `Cc1sc2ncnc(N/N=C/c3ccc(O)cc3)c2c1C`, the compound was called inactive in experiment [1], in experiment [4] and in experiment [6]. The same compound displayed a fluorescence, percent of control (lower = inhibition) in experiment [2] of 27.2%. Also, in experiment [3], the GTP binding, percent of control was 64.8%. The compound also gave a GTP binding signal, raw median fluorescence (lower = inhibition) (MCF (arbitrary fluorescence units)) in experiment [5] of 312.
As to `CC(C)(C)C#CC(=O)c1ccc([N+](=O)[O-])cc1`, the result in experiment [1], in experiment [4] and in experiment [6] was inactive. Moreover, the fluorescence, percent of control (lower = inhibition) in experiment [2] worked out at 37.9%. In addition, the GTP binding, percent of control in experiment [3] amounted to 196%. Further, the GTP binding signal, raw median fluorescence (lower = inhibition) (MCF (arbitrary fluorescence units)) in experiment [5] was 49.6.
Consider `O=C(O)c1ccccc1NCc1ccc(Cl)cc1`, for which the outcome in experiment [1], in experiment [4] and in experiment [6] was inactive. Further, the fluorescence, percent of control (lower = inhibition) in experiment [2] came out at 79.2%. The GTP binding, percent of control in experiment [3] was 95.6%. In experiment [5], this compound came in with a GTP binding signal, raw median fluorescence (lower = inhibition) (MCF (arbitrary fluorescence units)) of 50.2.
Consider `O=S(=O)(Cc1ccc(Cl)cc1)c1ccccc1-c1nnc(-c2ccc(Cl)cc2)o1`, for which the outcome in experiment [1], in experiment [4] and in experiment [6] was inactive. The fluorescence, percent of control (lower = inhibition) in experiment [2] came out at 84%. Further, in experiment [3], the GTP binding, percent of control is 160%. In experiment [5], this compound yielded a GTP binding signal, raw median fluorescence (lower = inhibition) (MCF (arbitrary fluorescence units)) of 172.
With `O=C(Cn1nc(-c2ccccc2)c2ccccc2c1=O)Nc1ccccn1`, the call in experiment [1], in experiment [4] and in experiment [6] was inactive. Also, the fluorescence, percent of control (lower = inhibition) in experiment [2] stood at 45.6%. In addition, the GTP binding, percent of control in experiment [3] came to 58.1%. Moreover, the GTP binding signal, raw median fluorescence (lower = inhibition) (MCF (arbitrary fluorescence units)) in experiment [5] is 194.
Regarding `NC(=O)c1cc2ccccc2o/c1=N/NC(=O)c1cccs1`, the compound was called inactive in experiment [1], in experiment [4] and in experiment [6]. Moreover, the fluorescence, percent of control (lower = inhibition) in experiment [2] worked out at 33.4%. Moreover, in experiment [3], the GTP binding, percent of control was found to be 69.6%. The compound also showed a GTP binding signal, raw median fluorescence (lower = inhibition) (MCF (arbitrary fluorescence units)) in experiment [5] of 167.
As to `COc1cc(NS(=O)(=O)c2ccc(NC(=O)/C=C/c3cccc([N+](=O)[O-])c3)cc2)ncn1`, the compound was called inactive in experiment [1], in experiment [4] and in experiment [6]. The compound also showed a fluorescence, percent of control (lower = inhibition) in experiment [2] of 29.8%. In experiment [3], the GTP binding, percent of control was found to be 77.7%. This compound also showed a GTP binding signal, raw median fluorescence (lower = inhibition) (MCF (arbitrary fluorescence units)) in experiment [5] of 191.
As for `Cc1ccc(-n2c3nc(=O)[nH]c(=O)c-3cc3cc([N+](=O)[O-])ccc32)cc1`, the result in experiment [1], in experiment [4] and in experiment [6] was inactive. Also, the fluorescence, percent of control (lower = inhibition) in experiment [2] is 34.4%. Besides, the GTP binding, percent of control in experiment [3] amounted to 71%. The same compound came in with a GTP binding signal, raw median fluorescence (lower = inhibition) (MCF (arbitrary fluorescence units)) in experiment [5] of 103.
Turning to `COc1ccc(C(=O)C2CCCN(C(=O)c3cc4nc(C)cc(C)n4n3)C2)cc1F` (stereo not given), the result in experiment [1], in experiment [4] and in experiment [6] was inactive. Further, in experiment [2], the fluorescence, percent of control (lower = inhibition) stood at 41.4%. In experiment [3], this compound returned a GTP binding, percent of control of 95.1%. The GTP binding signal, raw median fluorescence (lower = inhibition) (MCF (arbitrary fluorescence units)) in experiment [5] turned out to be 274.
Take `C=CCOc1cccc(/C=N/NC(=O)CN(c2cc(Cl)ccc2OC)S(=O)(=O)c2ccc(C)c([N+](=O)[O-])c2)c1`: the call in experiment [1], in experiment [4] and in experiment [6] was inactive. The compound further had a fluorescence, percent of control (lower = inhibition) in experiment [2] of 50.3%. Besides, in experiment [3], the GTP binding, percent of control came out at 56%. In addition, the GTP binding signal, raw median fluorescence (lower = inhibition) (MCF (arbitrary fluorescence units)) in experiment [5] worked out at 0.
Consider `COc1ccc(CNc2nc3c(c(=O)n(Cc4ccc(Br)cc4)c(=O)n3C)n2C)cc1`, for which the outcome in experiment [1], in experiment [4] and in experiment [6] was inactive. This compound also showed a fluorescence, percent of control (lower = inhibition) in experiment [2] of 32%. In experiment [3], this compound registered a GTP binding, percent of control of 83.8%. The GTP binding signal, raw median fluorescence (lower = inhibition) (MCF (arbitrary fluorescence units)) in experiment [5] was determined as 222.
